In all, about 65,000 compounds went through this assay and about 45 (0.07%) were called active. Only a selection was taken, and actives are over-represented in it overall. Unmarked numbers belong to inactive results.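 How the source made its calls: active means inhibition above the mean of compound-free control plate wells plus 3 SD (cut at about 14% in these data); inactive means the rest.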

The target in the test is Collagenase 3 (Homo sapiens) (UniProt P45452). Briefly: human MMP13 inhibitors, primary screen, biochemical, FRET peptide cleavage (AID 570).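 Further: 0% = DMSO wells and 100% = wells with reference MMP-13 inhibitor after basal subtraction.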 To be noted: MMP-13 fTHP FRET cleavage, Mca fluorescence; at 4 µM; active compounds read high.
Broadly, the inhibition is the relative decrease from the control value, in per cent. As to `CCOC(=O)[C@H]1CCC[C@@H](NS(=O)(=O)c2ccc(NC(C)=O)cc2)C1`, the inhibition was 0%.

In the case of `COCCNCCOCCOc1cccc(OC)c1`, the inhibition is -0.9%.

Consider `CCc1nnc(NC(=O)c2nc3nccc(C)n3n2)s1`, for which the inhibition was 1.3%.

Regarding `CCOC(=O)c1ccc(-n2c(C)nc3c(cnn3-c3ccccc3C)c2=O)cc1`, the inhibition is 7.5%.

Consider `C=CCSc1nnc(Cn2c(=O)sc3ccccc32)n1C`, for which the inhibition is -10.7%.

On to `O=C(CC1Oc2ccccc2NC1=O)NCCCN1CCN(Cc2ccccc2)CC1` (configuration not stated), for which the inhibition is -2%.

Regarding `COC(=O)c1ccc(S(=O)(=O)c2ccc(C(=O)OC)s2)s1`, the inhibition is -1.3%.

For `COc1ccc(N2CCN(C(=O)CSc3nnc4ncccn34)CC2)cc1`, the inhibition was 4.1%.

Take `CC(C)(C)c1ccc(C(=O)CSc2ncn[nH]2)cc1`: the inhibition is 1.3%.

Regarding `CCN1C(=O)/C(=C2/Sc3ccccc3N2CCCS(=O)(=O)O)SC1=S`, the inhibition was 17.1% (active).

For the compound `COc1ccccc1N1CC(O)=C(c2nc3ccccc3s2)C1=N`, the inhibition was -5.8%.

As for `COc1cc(C(O)c2nc3ccccc3n2C)cc(OC)c1OC` (configuration not stated), the inhibition is 1%.

On to `Cc1ccc(-c2noc(CSc3nnc(-c4ccccc4)n3C)n2)cc1`, for which the inhibition was 7.2%.

For `CCOC(=O)c1sc(=S)n(-c2cccc(OC)c2)c1N`, the inhibition was 5.8%.

For the compound `O=C(CSc1nnc(-c2cccs2)n1-c1ccccc1)N1CCN(C(=O)c2ccco2)CC1`, the inhibition is 2.3%.

For the compound `Cc1noc(C)c1CSc1nc2cc(S(=O)(=O)N3CCOCC3)ccc2o1`, the inhibition was -0.9%.

On to `OCc1n[nH]c(CO)n1`, for which the inhibition is -2.9%.

`CN1CCN(c2cc(=O)n(-c3ccc(Cl)cc3)c(=O)[nH]2)CC1`: the inhibition is 0.4%.

In the case of `COc1cc(Cl)c(S(=O)(=O)n2cnc(C)c2)cc1Cl`, the inhibition was -1%.

On to `COC(=O)c1ccc(Oc2nc(NC(C)C)nc(SC)n2)cc1`, for which the inhibition is 0.3%.

On to `CCOc1ccccc1C(=O)NCc1ccco1`, for which the inhibition is 3.2%.

Turning to `O=C(NCCCN1CCN(c2ccccc2F)CC1)C1CCC(=O)N1C1CCCCC1` (configuration not stated), the inhibition was 1.3%.

Turning to `CCCN1CC=C2C(C#N)=C(N)C(C#N)(C#N)C(c3cc(OC)ccc3OC)C2C1` (configuration not stated), the inhibition is -14.3%.

For the compound `CN(CCCC(=O)Nc1nccs1)S(=O)(=O)c1ccc(Cl)cc1`, the inhibition was 6%.

As for `CN(C(=O)C1CCOC1)c1nnc(-c2cccnc2)s1` (configuration not stated), the inhibition is -4.2%.

For the compound `Cc1cccc2cc(CN(Cc3nnnn3Cc3ccccc3)C3CCCC3)c(=O)[nH]c12`, the inhibition is -8.4%.

For `CCN1C(=O)/C(=C\N2CCN(c3cccc(Cl)c3)CC2)SC1=S`, the inhibition is 4.2%.

As for `CCOC(=O)C(CCOc1cccc(CC)c1)C(=O)OCC`, the inhibition was 4.3%.

Take `COc1cccc(-n2cc3c(c2-c2ccccc2)c(=O)n(C)c(=O)n3C)c1`: the inhibition is -1.8%.

Turning to `COc1ccc(Cn2nnc3c(=O)[nH]c(C4CCN(C(=O)c5ccccc5Cl)CC4)nc32)cc1`, the inhibition was 7.2%.

Consider `Cc1ccc(-n2nc3cc(Cl)c(NC(=O)c4ccco4)cc3n2)cc1`, for which the inhibition was -66.9%.

In the case of `CCc1c(C)nc(N2CCN(Cc3ccccc3)CC2)[nH]c1=O`, the inhibition is -7.8%.

Turning to `O=C(CCCN1C(=O)CCC1=O)Nc1ccc(Cl)c(C(F)(F)F)c1`, the inhibition was 1.9%.

Turning to `Cc1ccccc1NC(=O)NCc1ccco1`, the inhibition is 2.4%.

As for `Cc1cc(NC(=O)CN2CCCCC2C)nc2c1c(=O)oc1ccccc12` (configuration not stated), the inhibition is 0.1%.

For `N#CCSc1nc2ccccc2c(=O)n1-c1ccccc1`, the inhibition was -3.9%.

Take `Cc1ccsc1CNn1cnnc1SCc1ccccc1F`: the inhibition was 9.3%.

In the case of `CC(C)(C)n1nnnc1C(c1ccc2ncccc2c1)N1CCSCC1` (configuration not stated), the inhibition was -2.5%.

In the case of `Cc1ccccc1CSc1nnc(-c2cccnc2)n1N`, the inhibition was 4.9%.

On to `Cc1nc(NC(CC(C)C)C(=O)O)c2nc(C)oc2n1` (configuration not stated), for which the inhibition was 0%.

For `Cn1c(=O)c2c(nc(SCCNS(=O)(=O)c3ccccc3)n2C)n(C)c1=O`, the inhibition was -2.9%.

Regarding `CCCCNC(=O)c1c[nH]c2ccc(S(=O)(=O)Nc3ccc(OCC)cc3)cc2c1=O`, the inhibition is -4.5%.

Regarding `CC(NC(=O)c1ccco1)C(=O)Nc1nc(-c2ccccn2)cs1` (configuration not stated), the inhibition is 1.6%.

`COc1ccc(C2=NOC(C(=O)NCc3ccco3)C2)cc1OC` (configuration not stated): the inhibition was 1.2%.

For `Cn1c(Cc2csc(N)n2)nnc1SC/C=C/c1ccccc1`, the inhibition was 6.2%.

With `Cc1[nH]c2ccccc2c1C(=O)CSCC(=O)O`, the inhibition is -0.3%.

For the compound `COC(=O)c1ccc(NC(=O)CSc2nnc(Cc3cccn3C)n2-c2ccc(F)cc2)cc1`, the inhibition is -0.2%.

In the case of `O=c1ccn(Cc2ccccc2Cl)cc1`, the inhibition is 0.5%.

On to `Cc1cccc(-n2c(O)c(C=Nc3ccccc3N)c(=O)[nH]c2=O)c1`, for which the inhibition was -15.8%.

As for `OC(COc1cccc2ccccc12)CN1CCN(c2ccccn2)CC1` (configuration not stated), the inhibition was 0.9%.

Consider `CCC/C(O)=C1\C(=O)CC(C)(C)CC1=Nc1ccccc1OC`, for which the inhibition was -1.2%.

For the compound `O=C(Cn1cnc2c(cnn2-c2ccccc2)c1=O)NCc1ccccc1`, the inhibition was -2%.

As to `N#CC1=C(N)Oc2n[nH]c(CSc3ccccc3)c2C12C(=O)Nc1ccccc12` (configuration not stated), the inhibition is 1.5%.

On to `CCN1CCN(Cc2nc3c(c(=O)n(C)c(=O)n3C)n2CC(=O)c2ccccc2)CC1`, for which the inhibition was -8.7%.

As to `CN(C)/C=C/c1c(C#N)c(=O)ncn1Cc1ccccc1`, the inhibition is 2.5%.

In the case of `C=CCn1c2ccccc2c2nnc(SC(CC)C(=O)Nc3nc(C)c(C(=O)OCC)s3)nc21` (configuration not stated), the inhibition was 2.6%.

Turning to `Cc1cc(C)nc(N2C(=O)CC(Cc3ccccc3)C2=O)n1` (configuration not stated), the inhibition was 2.4%.

`CC12CCC(C(=O)N3CCN(c4ncccn4)CC3)(c3nc4ccccc4nc31)C2(C)C` (configuration not stated): the inhibition is 0.1%.

For the compound `Cc1cc(/C=N/n2cnnc2)c(C)n1-c1ccc2ncccc2c1`, the inhibition is -12%.

For the compound `CCc1nnc(NC(=O)CSc2nnc(Cc3ccccc3)n2-c2ccc(OC)cc2)s1`, the inhibition is 3.3%.

With `CCOC(=O)C1=C(C)NC(C)=C(C(=O)OCC)C1c1ccccn1`, the inhibition is -0.7%.

Consider `CC1C=CCC2C(=O)N(c3cccc(C(=O)N4CCCCCC4)c3)C(=O)C12` (configuration not stated), for which the inhibition is 4.6%.

For the origin of these results see PubChem BioAssay AID570 (The Scripps Research Institute Molecular Screening Center, 2006).
